# PKD1 kinase inh: blocks activity of human protein kinase D1; PKD1 kinase fluorescence polarization assay; 0.056% of 200,000 active; inhibition, % (concentration not given with the values); in the data active = inhibition above about 50%
# Furin inh: blocks human furin protease activity. purified furin, fluorogenic substrate cleavage. inhibition, % at 20 µM or 30 µM. 0.061% of 220,000 active. AID 463115; in the data active = inhibition above about 25%
# FAS-TE inh: blocks the thioesterase domain of human fatty acid synthase; recombinant FAS-TE, OMFH fluorogenic substrate, fluorescence endpoint; P49327; inhibition, % at 15 µM; 0.67% of 360,000 active;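 active = compounds whose normalised, plate-corrected inhibition of enzyme fluorescence in the single-dose primary screen is 50% or more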;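 also: 0% = DMSO with enzyme and 100% = substrate without enzyme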
# SUMO HTRF inh: SUMOylation inhibition | P63279 | HTRF SUMOylation assay, SAE1/SAE2 + UBC9, in vitro | inhibition, % at 35 µM | 0.36% of 290,000 active | AID 2006; in the data active = inhibition above about 50%, passing the limit was not always enough
# Target sequence (P63279 whole entry, looked up): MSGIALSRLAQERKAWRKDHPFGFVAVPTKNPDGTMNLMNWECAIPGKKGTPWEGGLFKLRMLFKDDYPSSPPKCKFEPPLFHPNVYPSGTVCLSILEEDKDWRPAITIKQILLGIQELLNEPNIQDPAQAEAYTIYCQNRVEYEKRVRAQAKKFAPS
# p97 inhibitor: inhibitors of human p97 ATPase. recombinant p97 ATPase, Kinase-Glo ATP luminescence, 3 h. inhibition, % at 8 µM. 0.42% of 220,000 active. AID 1481; in the data active = inhibition above about 15%;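 also: 0% = DMSO vehicle and 100% = wells lacking enzyme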
# Redox H2O2 prof: compounds producing H2O2 with reducing agent – biochemical, NIH compound library profiling, artefact control for MLSCN library redox annotation, primary screen. DTT-dependent redox cycling H2O2, phenol red/HRP absorbance; 100% = 100 µM peroxide control, 0% = buffer. activation, % at 10 µM. 0.03% of 200,000 active. AID 878;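 active = activation of at least 50% relative to the plate's high and low controls in the primary single-dose screen; inactive = activation below 50%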;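 also: compound incubated with DTT at 0.8 mM final as the reducing agent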
# FAS-TE conf: confirmation of human fatty acid synthase thioesterase inhibitors; shares compounds with FAS-TE inh; recombinant FAS-TE, OMFH fluorogenic substrate, fluorescence; inhibition, % at 15 µM; 45% of 2,300 active;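 active = compounds inhibiting the enzyme by at least 50% at 15 µM in any one of the replicates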;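 also: 0% = enzyme with DMSO only and 100% = wells lacking enzyme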
# The depositor's hits bear a star; nt = no result given. The list is not random: actives were taken first. Their share in the collection is about 1.2%.
SMILES,PKD1 kinase inh,Furin inh,FAS-TE inh,SUMO HTRF inh,p97 inhibitor,Redox H2O2 prof,FAS-TE conf
COc1ccc(N2C(=O)NC3CC2(C)Oc2ccc(Br)cc23)cc1OC (configuration not stated),1,-27,59*,6,3,-1,74*
CN(C)S(=O)(=O)c1ccc(N2CCCC2)c(C(=O)Nc2nc3c(ccc4ccccc43)s2)c1,-1,-4,92*,-7,2,0,10
O=S(=O)(c1ccccc1)c1nnn2c1nc(NC1CCN(Cc3ccccc3)CC1)c1ccccc12,nt,nt,82*,3,nt,nt,79*
COc1ccc(CN2C(=O)C(CC(=O)NCCCCc3ccccc3)CC(C(=O)N3CCCCCC3)=C2C)cc1 (configuration not stated),nt,nt,16,nt,nt,nt,nt
CC[C@@]12C(=O)N(c3ccc(OC)cc3)C(=O)N1[C@H](c1ccc(Cl)cc1)[C@@H]1C(=O)N(C3CCCCC3)C(=O)[C@@H]12,nt,nt,67*,-23,nt,nt,42
COc1cc(OC)c2ccc(=O)oc2c1C(CC(=O)N1CCOCC1)c1ccc2c(c1)OCO2 (configuration not stated),nt,-15,-2,11,nt,nt,nt
Cc1nn(Cc2ccc(F)cc2)c2sc(C(=O)Nc3ccc(N4CCOCC4)cc3N3CCOCC3)cc12,-7,4,52*,-16,-6,-1,26
CCCCn1c(=NC(C)=O)c(C#N)cc2c(=O)n3cccc(C)c3nc21,nt,nt,50*,nt,nt,nt,32
COc1ccc(N2C(=O)NC3CC2(C)Oc2ccccc23)cc1 (configuration not stated),10,-24,0,12,0,0,nt
O=C(O)c1ccc(-n2nc(C(F)(F)F)cc2-c2cccs2)cc1,nt,nt,-4,14,nt,nt,nt
O=C(Nc1ccc(-c2nc3ccccc3o2)cc1)c1ccc2c(c1)OCO2,-4,-15,-3,31,7,15,nt
Cn1cnnc1Sc1cc(N2CCN(S(=O)(=O)c3ccc4ccccc4c3)CC2)ccc1[N+](=O)[O-],-3,-4,64*,16,11,1,-4
CCN(C(=O)COC(=O)c1cc([N+](=O)[O-])ccc1N1CCOCC1)C1CCCCC1,nt,nt,86*,nt,nt,nt,92*
O=C(CCN1C(=O)S/C(=C\c2ccccc2)C1=O)Nc1ccc(S(=O)(=O)Nc2nccs2)cc1,-5,-11,7,-8,-2,16,nt
CCCCn1c(NC(=O)CC)c(C#N)c2nc3ccccc3nc21,-6,-19,-4,10,5,3,nt
CCn1c(C)cs/c1=N\S(=O)(=O)c1ccccc1,nt,nt,-5,nt,nt,nt,nt
O=C(CCN1C(=O)/C(=C/c2ccccc2Cl)SC1=S)Nc1ccccc1C(=O)O,nt,nt,71*,12,nt,nt,77*
COc1ccc(-c2sc3cc4c(cc3c2-c2ccc3c(c2)OCCO3)OCO4)cc1,nt,nt,30,nt,nt,nt,nt
COc1ccc([N+](=O)[O-])cc1C(=O)NCCOc1ccc(Cl)cc1,nt,nt,63*,24,nt,nt,68*
CC1CNC(=S)N(c2ccccc2)C1=O (configuration not stated),nt,nt,-8,nt,nt,nt,nt
CC(C)(C)n1nnnc1C1c2ccccc2C(=O)N1CCc1c[nH]c2ccccc12 (configuration not stated),nt,nt,-9,nt,nt,nt,nt
CNc1ccc(-c2cccc(C(=O)N3CCOCC3)c2)cn1,nt,nt,-8,nt,nt,nt,nt
CCc1noc(C)c1C(=O)Nc1ccc(F)c(F)c1F,nt,nt,-4,nt,nt,nt,nt
O=C1OCCN1C(=O)[C@H]1[C@H](c2ccc(Cl)cc2)C(c2cccc(Cl)c2)=NN1c1ccccc1,-1,-17,94*,17,3,0,7
Cc1ccc(S(=O)(=O)N(C)C[C@@H]2OCCCC[C@H](C)Oc3ccc(NC(=O)Nc4ccc(F)cc4)cc3C(=O)N([C@H](C)CO)C[C@H]2C)cc1,nt,nt,62*,nt,nt,nt,0
SMILES,PKD1 kinase inh,Furin inh,FAS-TE inh,SUMO HTRF inh,p97 inhibitor,Redox H2O2 prof,FAS-TE conf
Cc1cc(Cl)ccc1NC(=O)COC(=O)c1cc([N+](=O)[O-])ccc1N1CCOCC1,nt,nt,77*,nt,nt,nt,79*
COc1ccc(Br)cc1S(=O)(=O)Nc1ncccc1C,0,-13,-3,7,8,0,nt
Cc1ccc(NC(=O)c2ccc(S(=O)(=O)N3CC(C)CC(C)C3)cc2)cc1S(=O)(=O)N1CCOCC1 (configuration not stated),nt,nt,50*,nt,nt,nt,7
O=C(Nc1cccc(C(=O)O)c1)/C(=C/c1cccc([N+](=O)[O-])c1)NC(=O)c1cccc(Br)c1,nt,nt,62*,nt,nt,nt,58*
Cc1ccc(S(=O)(=O)N2[C@@H](c3ccc(Br)cc3)C(C(=O)O)=CC[C@H]2c2ccc(C(C)C)cc2)cc1,nt,nt,25,nt,nt,nt,nt
COc1ccc(OC)c(S(=O)(=O)NC(=O)C2(C)CCN2C(=O)c2ccco2)c1 (configuration not stated),nt,nt,-8,nt,nt,nt,nt
N#Cc1c(-c2ccccc2)c(-c2ccccc2)nn(CC(=O)NNC(=O)Nc2ccc(Cl)c(Cl)c2)c1=O,-1,-11,69*,-25,8,-1,48*
O=C(C[C@H]1C[C@H](C(=O)N2CCOCC2)[C@@]2(CCC3CCCC3)c3[nH]c4ccc(Cl)cc4c3CCN2C1=O)NCCc1ccccn1,nt,nt,83*,nt,nt,nt,93*
CC(=O)Nc1cccc(-c2csc(C(O)c3ccc(F)c(F)c3)n2)c1 (configuration not stated),nt,nt,4,nt,nt,nt,nt
COCCn1c(=S)[nH]c2cc(C(=O)N3CCN(c4ccccc4OC)CC3)ccc2c1=O,-5,-8,0,6,1,-1,nt
CCOC(=O)[C@@H]1[C@H]2COc3cc(OC)ccc3[C@H]2N2C(=O)N(c3cccc(Cl)c3)C(=O)[C@]12C,nt,nt,21,-3,nt,nt,nt
CCN(CC)S(=O)(=O)c1ccc(C(=O)NNc2nc(-c3ccccc3)c3cc(Br)ccc3n2)cc1,-1,-15,68*,-20,-2,0,20
O=C(COC(=O)c1cc([N+](=O)[O-])ccc1NCCO)NCc1cccs1,-4,-15,73*,-9,-2,0,78*
C[C@H](NC(=O)N1CCn2c1nc1ccccc12)C(=O)NCC1CCCO1 (some centres not stated),nt,nt,-6,9,nt,nt,nt
COc1cc(/C=N/NC(=O)C(Cc2c[nH]c3ccccc23)NC(=O)OCc2ccccc2)cc([N+](=O)[O-])c1O (configuration not stated),8,-13,75*,34,2,0,75*
O=C(CN1CCN(c2ncc(C(F)(F)F)cc2Cl)CC1)NCCNc1ncc(C(F)(F)F)cc1Cl,2,8,62*,-20,-5,1,28
